This note sets out measurements from PubChem BioAssay AID1053119 (Broad Institute, 2014).

Entries with a potency or affinity are not part of this list. Inconclusive results are not listed. Calls of active or inactive are those of the source.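 How the source made its calls: active means signal loss from cell killing with fitted potency at or below twice the top valid dose; inconclusive means flat drop of 30 to 70%, or unreliable curve fit; inactive means opposite direction, flat within 30%, or weaker potency.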

The assay can be described thus: A549 cell cytotoxicity, dose response, cytotoxicity control, cherry-picks, 26 µM top dose (AID 1053119).

With `C=C1C(=O)O[C@@H]2C[C@@H](C)[C@@H]3C=CC(=O)[C@@]3(C)[C@@H](O)[C@H]12`, the compound was classed as inactive.
